# Only some compounds are listed: those with a hit (about 31% of all), similar ones and a draw of the others.
# CYP2C19 inh: inhibitors of human CYP2C19. inhibition, % at 5 µM. 96,000 tested, 21% active. AID 778. CYP2C19 Supersomes, luciferin-H EGE luminescence, 30 min;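 active means CYP2C19 inhibition above a set limit at 5 µM in the primary screen, cut at about 50% in these data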;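 further: plate controls were negative control wells for no effect and 2.5 mM tranylcypromine positive control for full effect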
# CYP2C9 act: activators of human CYP2C9; P11712; recombinant CYP2C9, luciferin-H conversion, luminescence; stronger effect = higher value; factor 1 = untreated enzyme, 0 = blocked; activation factor at 5 µM; 96,000 tested, 1.4% active;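 active means activation factor of 2 or more for CYP2C9 at a 5 µM dose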;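 further: 0 = sulfaphenazole-blocked wells and 1 = vehicle-only wells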
# Target sequence (P11712 whole entry, looked up): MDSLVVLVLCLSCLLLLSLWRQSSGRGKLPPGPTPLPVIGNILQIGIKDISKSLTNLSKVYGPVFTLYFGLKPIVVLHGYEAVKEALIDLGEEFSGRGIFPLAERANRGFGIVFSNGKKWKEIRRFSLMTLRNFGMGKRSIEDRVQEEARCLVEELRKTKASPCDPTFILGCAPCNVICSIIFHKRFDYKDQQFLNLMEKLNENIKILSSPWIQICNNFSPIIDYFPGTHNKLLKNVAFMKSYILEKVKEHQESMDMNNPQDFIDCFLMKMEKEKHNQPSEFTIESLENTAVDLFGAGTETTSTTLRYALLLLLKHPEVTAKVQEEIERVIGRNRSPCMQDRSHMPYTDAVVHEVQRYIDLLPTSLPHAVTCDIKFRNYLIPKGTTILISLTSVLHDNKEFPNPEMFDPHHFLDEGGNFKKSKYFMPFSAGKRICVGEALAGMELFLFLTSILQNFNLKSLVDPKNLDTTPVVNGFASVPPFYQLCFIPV
# CYP2C9 inhib: blocks human cytochrome P450 2C9; inhibition, % at 5 µM; CYP2C9 Supersomes, luciferin-H conversion, luminescence; 96,000 tested, 20% active;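 active means blocking of liver enzyme CYP2C9 beyond about 50% at 5 µM, limit read from the data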
# CYP2C19 act: activators of human cytochrome P450 2C19; P33261; recombinant CYP2C19, luciferin-H EGE luminescence; stronger effect = higher value; 0 = fully inhibited enzyme, 1 = untreated enzyme; activation factor at 5 µM; 96,000 tested, under 10 active; AID 1025;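 active means activation factor of at least 2 at 5 µM in the primary screen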;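 further: 0 = wells with 2.5 mM tranylcypromine and 1 = vehicle-only wells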
# The depositor's hits bear a star.
SMILES,CYP2C19 inh,CYP2C9 act,CYP2C9 inhib,CYP2C19 act
O=C(NCCN=C1NS(=O)(=O)c2ccccc21)c1ccc2nccnc2c1,22,0.6,37,0.8
c1ccc(-c2onc3c2CCCC3)cc1,58*,1,-3,0.4
C=CCNC(=O)COc1ccc(Br)cc1Cl,93*,0.6,43,0.1
O=C(COc1ccc(S(=O)(=O)N2CCCC2)cc1Cl)N1CCN(c2ccccc2)CC1,88*,0.2,85*,0.1
Cc1noc(C)c1C(=O)N1CCc2ccccc21,5,1.1,-13,1
CC(=O)c1sc(NC(=O)c2ccc(Cn3cc(Br)cn3)o2)nc1C,47,0.2,78*,0.5
Cn1c(-c2nonc2NC(=O)c2ccc(C(C)(C)C)cc2)nc2ccccc21,-5,1.1,-12,1
COc1ccc(N(C)C2=NS(=O)(=O)c3ccccc32)cc1,72*,0.6,41,0.3
COc1cc(C#N)ccc1OCC(=O)c1ccc2c(c1)OCCO2,62*,1.1,-6,0.4
O=C1CC(N(Cc2ccco2)C(=O)Nc2ccc(F)cc2)C(=O)N1c1ccc(F)cc1 (stereo not given),80*,0.5,52*,0.2
COc1ccc(C2CC(c3ccccc3Cl)Nc3ncnn32)cc1OC (stereo not given),36,1,-3,0.6
COC(=O)c1ccc(N2CCN(S(=O)(=O)c3ccc4ccccc4c3)CC2)c([N+](=O)[O-])c1,-7,1,1,1.1
O=C(Nc1nnc(-c2ccc(Cl)cc2)o1)c1nc2ccccc2s1,1,0.8,20,1
Cc1cc(C(=O)OCc2nc3ccccc3s2)c(C)o1,29,0.9,6,0.7
COc1ccc(F)cc1S(=O)(=O)n1cc(C)nc1-c1ccccc1,9,1.1,-13,0.9
COc1cccc(C(c2nnnn2C(C)(C)C)N2CCN(C3CCCCC3)CC2)c1OC (stereo not given),4,0.9,8,1
COc1cccc(OCc2nc3ccccc3[nH]2)c1,100*,0.4,65*,0
CCSc1nnc(NC(=O)C2(C)Cc3ccccc3C(=O)O2)s1 (stereo not given),-4,0.3,74*,1
CCc1ccc(OCC(=O)NC(=S)Nc2ccc(F)cc2)c(Br)c1,6,1,2,0.9
Cn1c(SCC(=O)NCc2ccc3c(c2)OCO3)nnc1C1COc2ccccc2O1 (stereo not given),28,0.7,34,0.7
Cc1onc(-c2ccccc2Cl)c1C(=O)NCCN1Cc2ccccc2C1=O,75*,0.4,59*,0.2
O=C(CCn1cnc2ccccc2c1=O)Nc1ccc(S(=O)(=O)N2CCCC2)cc1,5,0.6,41,0.9
COC(=O)c1ccc(Nc2nc(C)cc(C)n2)cc1,3,0.9,7,1
CCCCOC(=O)c1ccc(NS(=O)(=O)c2cc(-c3nnnn3CC)ccc2OC)cc1,12,0.3,71*,0.9
CCCc1cc(N2CCN(c3ccccn3)CC2)n2nc(C)c(-c3ccccc3)c2n1,19,0.5,54*,0.8
SMILES,CYP2C19 inh,CYP2C9 act,CYP2C9 inhib,CYP2C19 act
COc1ccc2[nH]c(=O)c(COC(=O)c3ccco3)cc2c1,13,0.9,8,0.9
O=C(c1ccc([N+](=O)[O-])cc1)N(Cc1ccc(Cl)cc1Cl)N1C(=O)CCCC1=O,64*,0.8,20,0.4
O=C1C2C(C(=O)N1Cc1ccco1)C1C=CC2C12CC2 (stereo not given),12,1.1,-9,0.9
CCN(CC)P1(=O)OC(c2cc(OC)c(OC)c(OC)c2)=Nc2c1c(C)nn2-c1ccccc1 (stereo not given),78*,0,96*,0.2
CCOC(=O)c1sc(NC(=O)c2ccc(S(=O)(=O)N(CC)CC)cc2)nc1C,0,1,3,1
Cc1ccnc(NCn2nnc3ccccc32)c1,-6,1,-3,1.1
CCOC(OCC)P(=O)(C(C)C)C(C)C,-10,1.2,-18,1.1
COc1ccccc1N1CCN(c2ncnc3nc[nH]c23)CC1,2,1.2,-23,1
CCNC(=O)c1ccccc1-c1nc(-c2ccccc2Cl)no1,15,0.2,76*,0.8
COc1ccc(CCNC(=O)CSc2nc(-c3ccco3)cc(C(F)(F)F)n2)cc1,58*,0.3,69*,0.4
CN(CC(=O)NC1CCCc2ccccc21)S(=O)(=O)c1ccc2c(c1)c(=O)n(C)c(=O)n2C (stereo not given),-1,0.8,25,1
Cn1c(=O)c2c(nc(NCc3cccnc3)n2Cc2cccc(C(F)(F)F)c2)n(C)c1=O,53*,0.3,69*,0.5
NS(=O)(=O)c1ccc(CCNC2CC(=O)N(CCc3ccccc3)C2=O)cc1 (stereo not given),-12,1.2,-15,1.1
CCOC(=O)N1CCN(CC(=O)Nc2c(C(=O)OC)[nH]c3ccc(Cl)cc23)CC1,26,0.7,27,0.7
Cc1sc2ncn(CC(=O)N(CC(=O)NC3CCCC3)Cc3cccs3)c(=O)c2c1C,24,0.4,56*,0.8
CCc1c(C(=O)NCc2ccccc2Cl)[nH]c(C)c1C(C)=O,61*,0.3,66*,0.4
Cc1[nH]nc(SCC(=O)N2CCCCC2)c1[N+](=O)[O-],65*,0.5,48,0.4
O=C(OCC(=O)N1CCN(C(=O)COC(=O)c2ccncc2)CC1)c1ccncc1,-25,1.2,-20,1.3
Cc1ccc(OCCCC(=O)Nc2nncs2)cc1,88*,0.3,74*,0.1
COc1ccc(OC)c(NC(=O)c2cc(-c3cc(Cl)ccc3O)n[nH]2)c1,3,2.4*,-143,1
CCC1CCCCN1C(=O)c1nn2cccnc2c1Cl (stereo not given),12,1.1,-11,0.9
Cc1cc(C)cc(NC(=S)NCc2cccn2C)c1,14,2.1*,-110,0.9
Cc1ccccc1-n1c(C)cc(/C=N/NC(=O)c2ccncc2)c1C,24,0.5,51*,0.8
Cc1ccc(NC(=S)Nc2nc(CC(=O)Nc3ccccc3)cs2)cc1,59*,0.7,28,0.4
CCNC(=O)C1CC(=O)N(Cc2ccc3c(c2)OCO3)C(=Nc2ccc(OCC)cc2)S1 (stereo not given),-5,1.1,-13,1.1
SMILES,CYP2C19 inh,CYP2C9 act,CYP2C9 inhib,CYP2C19 act
COc1cccc(-n2nnnc2SCC(=O)NCc2ccc3c(c2)OCO3)c1,88*,0.4,60*,0.1
CSc1nnc2c3ccccc3n(Cc3ccccc3)c2n1,10,0.8,20,0.9
Cc1ccc(S(=O)(=O)NCCCCCC(=O)Nc2ccccn2)cc1,31,0.6,37,0.7
CC(C)CNC(=O)CN(C1CCCCC1)S(=O)(=O)c1ccccc1,58*,0.1,92*,0.4
CCOC(=O)COc1ccc2cc(C(=O)OCC)c(=O)oc2c1,-5,1,2,1.1
C#CC1CN(Cc2ccccc2)CC(C#C)N1C (stereo not given),39,1,0,0.6
O=C(CN1CCN(S(=O)(=O)c2ccc(Br)cc2)CC1)Nc1ccc2c(c1)OCCO2,78*,0.7,35,0.2
Nc1ccccc1-c1nc2ccccc2[nH]1,47,0.4,56*,0.5
COC(=O)CC1C(=O)NCCN1C(=O)NC1CCCCC1 (stereo not given),-12,1.1,-14,1.1

# Bioassay records (PubChem)
